Data published in the supplement of paper PMC8728848.
The entries come from a sample that favours the strongest signals as a whole.

Tests used:
Assay in all cases: glycan array binding signal (z-score within array); higher = stronger binding
Settings in all cases: glycan notation: IUPAC condensed, linker removed; mutation: R201A
Fuc(a1-2)Gal = target: Fuc(a1-2)Gal
Method in brief: (§1)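 Arrays were curated from the Consortium for Functional Glycomics database, 3228 in total, and kept only where the protein sequence was available. Binding is expressed as a within-array Z-score. This score was averaged across arrays of the same protein sequence at different concentrations or buffers and across linkers, and negative values can be read as non-binding.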

[1] = target: Fuc(a1-2)Gal(b1-3)GalNAc(b1-3)Gal(a1-4)Gal(b1-4)Glc
Method in brief: as §1

[2] = target: Fuc(a1-2)Gal(b1-3)GalNAc(b1-4)[Neu5Ac(a2-3)]Gal(b1-4)Glc
Method in brief: as §1

Fuc(a1-2)Gal(b1-4)Glc = target: Fuc(a1-2)Gal(b1-4)Glc
Method in brief: as §1

[3] = target: Fuc(a1-2)[Gal(a1-3)]Gal(b1-3)GlcNAc
Method in brief: as §1

[4] = target: Fuc(a1-2)[Gal(a1-3)]Gal(b1-4)GlcNAc(b1-2)Man(a1-3)[Fuc(a1-2)[Gal(a1-3)]Gal(b1-4)GlcNAc(b1-2)Man(a1-6)]Man(b1-4)GlcNAc(b1-4)GlcNAc
Method in brief: as §1

[5] = target: Fuc(a1-2)[Gal(a1-3)]Gal(b1-4)GlcNAc(b1-3)[Fuc(a1-2)[Gal(a1-3)]Gal(b1-4)GlcNAc(b1-6)]GalNAc
Method in brief: as §1

[6] = target: Fuc(a1-2)[Gal(a1-3)]Gal(b1-4)GlcNAc(b1-6)GalNAc
Method in brief: as §1

[7] = target: Fuc(a1-2)[GalNAc(a1-3)]Gal(b1-4)GlcNAc(b1-2)Man(a1-3)[Fuc(a1-2)[GalNAc(a1-3)]Gal(b1-4)GlcNAc(b1-2)Man(a1-6)]Man(b1-4)GlcNAc(b1-4)[Fuc(a1-6)]GlcNAc
Method in brief: as §1

[8] = target: Fuc(a1-2)[GalNAc(a1-3)]Gal(b1-4)GlcNAc(b1-3)Gal(b1-4)GlcNAc(b1-3)Gal(b1-4)GlcNAc
Method in brief: as §1

[9] = target: Fuc(a1-3)[Gal(b1-4)]GlcNAc(b1-2)Man(a1-3)[Fuc(a1-3)[Gal(b1-4)]GlcNAc(b1-2)Man(a1-6)]Man(b1-4)GlcNAc(b1-4)[Fuc(a1-6)]GlcNAc
Method in brief: as §1

[10] = target: Fuc(a1-3)[Gal3S(b1-4)]GlcNAc
Method in brief: as §1

Fuc(a1-4)GlcNAc = target: Fuc(a1-4)GlcNAc
Method in brief: as §1

Gal(a1-3)Gal(b1-4)GlcNAc = target: Gal(a1-3)Gal(b1-4)GlcNAc
Method in brief: as §1

[11] = target: Gal(a1-3)Gal(b1-4)[Fuc(a1-3)]GlcNAc(b1-2)Man(a1-3)[Gal(a1-3)Gal(b1-4)[Fuc(a1-3)]GlcNAc(b1-2)Man(a1-6)]Man(b1-4)GlcNAc(b1-4)GlcNAc
Method in brief: as §1

[12] = target: Gal(a1-4)Gal(b1-4)GlcNAc(b1-3)Gal(b1-4)Glc
Method in brief: as §1

[13] = target: Gal(b1-3)GlcNAc(b1-2)Man(a1-3)[Gal(b1-3)GlcNAc(b1-2)Man(a1-6)]Man(b1-4)GlcNAc(b1-4)[Fuc(a1-6)]GlcNAc
Method in brief: as §1

[14] = target: Gal(b1-3)GlcNAc(b1-2)Man(a1-3)[GlcNAc(b1-4)][Gal(b1-3)GlcNAc(b1-2)Man(a1-6)]Man(b1-4)GlcNAc(b1-4)GlcNAc
Method in brief: as §1

[15] = target: Gal(b1-4)GlcNAc(b1-3)Gal(b1-3)GalNAc
Method in brief: as §1

[16] = target: Gal(b1-4)GlcNAc(b1-3)Gal(b1-4)Glc
Method in brief: as §1

[17] = target: Gal(b1-4)GlcNAc(b1-3)Gal(b1-4)GlcNAc(b1-3)Gal(b1-4)GlcNAc(b1-3)Gal(b1-4)GlcNAc(b1-3)Gal(b1-4)GlcNAc(b1-2)Man(a1-3)[Gal(b1-4)GlcNAc(b1-3)Gal(b1-4)GlcNAc(b1-3)Gal(b1-4)GlcNAc(b1-3)Gal(b1-4)GlcNAc(b1-3)Gal(b1-4)GlcNAc(b1-2)Man(a1-6)]Man(b1-4)GlcNAc(b1-4)GlcNAc
Method in brief: as §1

[18] = target: Gal(b1-4)GlcNAc(b1-3)Gal(b1-4)GlcNAc(b1-3)Gal(b1-4)GlcNAc(b1-3)Gal(b1-4)GlcNAc(b1-3)Gal(b1-4)GlcNAc(b1-3)Gal(b1-4)GlcNAc(b1-2)Man(a1-3)[Gal(b1-4)GlcNAc(b1-3)Gal(b1-4)GlcNAc(b1-3)Gal(b1-4)GlcNAc(b1-3)Gal(b1-4)GlcNAc(b1-3)Gal(b1-4)GlcNAc(b1-3)Gal(b1-4)GlcNAc(b1-2)Man(a1-6)]Man(b1-4)GlcNAc(b1-4)GlcNAc
Method in brief: as §1

Gal3S6S(b1-4)GlcNAc6S = target: Gal3S6S(b1-4)GlcNAc6S
Method in brief: as §1

Gal6P(b1-4)GlcNAc = target: Gal6P(b1-4)GlcNAc
Method in brief: as §1

GalNAc(a1-3)Gal = target: GalNAc(a1-3)Gal
Method in brief: as §1

[19] = target: GalNAc(b1-3)Gal(a1-4)Gal(b1-4)GlcNAc
Method in brief: as §1

GalNAc3S(b1-4)GlcNAc = target: GalNAc3S(b1-4)GlcNAc
Method in brief: as §1

[20] = target: Glc(a1-6)Glc(a1-6)Glc(a1-6)Glc
Method in brief: as §1

Glc(b1-4)Glc = target: Glc(b1-4)Glc
Method in brief: as §1

GlcA(b1-3)GlcNAc = target: GlcA(b1-3)GlcNAc
Method in brief: as §1

[21] = target: GlcNAc(b1-2)Man(a1-3)[GlcNAc(b1-2)Man(a1-6)]Man(b1-4)GlcNAc(b1-4)[Fuc(a1-6)]GlcNAc
Method in brief: as §1

GlcNAc(b1-3)Fuc = target: GlcNAc(b1-3)Fuc
Method in brief: as §1

GlcNAc(b1-3)Gal = target: GlcNAc(b1-3)Gal
Method in brief: as §1

[22] = target: GlcNAc(b1-3)Gal(b1-4)GlcNAc
Method in brief: as §1

[23] = target: GlcNAc(b1-3)Gal(b1-4)GlcNAc(b1-2)Man(a1-3)[GlcNAc(b1-3)Gal(b1-4)GlcNAc(b1-2)Man(a1-6)]Man(b1-4)GlcNAc(b1-4)[Fuc(a1-6)]GlcNAc
Method in brief: as §1

[24] = target: GlcNAc(b1-4)Gal(b1-4)GlcNAc
Method in brief: as §1

GlcNAc(b1-4)GlcNAc = target: GlcNAc(b1-4)GlcNAc
Method in brief: as §1

[25] = target: GlcNAc(b1-4)GlcNAc(b1-4)GlcNAc
Method in brief: as §1

GlcNAc(b1-6)GalNAc = target: GlcNAc(b1-6)GalNAc
Method in brief: as §1

[26] = target: GlcNAc6S(b1-3)Gal(b1-4)GlcNAc
Method in brief: as §1

[27] = target: Kdn(a2-3)Gal(b1-4)[Fuc(a1-3)]GlcNAc
Method in brief: as §1

Man(a1-2)Man(a1-3)Man = target: Man(a1-2)Man(a1-3)Man
Method in brief: as §1

[28] = target: Neu5Ac(a2-3)Gal(b1-3)GalNAc(b1-4)[Neu5Ac(a2-3)]Gal(b1-4)Glc
Method in brief: as §1

[29] = target: Neu5Ac(a2-3)Gal(b1-3)GlcNAc(b1-2)[Neu5Ac(a2-3)Gal(b1-3)GlcNAc(b1-4)]Man(a1-6)[Neu5Ac(a2-3)Gal(b1-3)GlcNAc(b1-2)Man(a1-3)]Man(b1-4)GlcNAc(b1-4)GlcNAc
Method in brief: as §1

[30] = target: Neu5Ac(a2-3)Gal(b1-3)GlcNAc6S
Method in brief: as §1

Neu5Ac(a2-3)Gal(b1-4)Glc = target: Neu5Ac(a2-3)Gal(b1-4)Glc
Method in brief: as §1

[31] = target: Neu5Ac(a2-3)Gal(b1-4)GlcNAc(b1-2)Man(a1-3)[Neu5Ac(a2-6)Gal(b1-4)GlcNAc(b1-2)Man(a1-6)]Man(b1-4)GlcNAc(b1-4)GlcNAc
Method in brief: as §1

[32] = target: Neu5Ac(a2-3)Gal(b1-4)GlcNAc(b1-3)Gal(b1-4)GlcNAc
Method in brief: as §1

[33] = target: Neu5Ac(a2-3)Gal(b1-4)[Fuc(a1-3)]GlcNAc(b1-3)Gal(b1-4)GlcNAc
Method in brief: as §1

[34] = target: Neu5Ac(a2-6)Gal(b1-4)GlcNAc(b1-2)Man(a1-6)Man(b1-4)GlcNAc(b1-4)GlcNAc
Method in brief: as §1

[35] = target: Neu5Ac(a2-6)Gal(b1-4)GlcNAc(b1-3)Gal(b1-4)GlcNAc(b1-3)GalNAc
Method in brief: as §1

[36] = target: Neu5Ac(a2-6)Gal(b1-4)GlcNAc(b1-6)[Gal(b1-3)GlcNAc(b1-3)]Gal(b1-4)Glc
Method in brief: as §1

B1: OS9 (Arabidopsis thaliana) (protein)
chain: MRGSHHHHHHGMASMTGGQQMGRDLYDDDDKSRLQIFPAHLVGTFSRNNREPKYKIEFLPEDSPFHPGDNLESMVMLDKHGNRFLCYLPKEEKATSGWTSSQQNISTVMMETQQLVKLKTPDELLQPLSEKCLFRQEGWWSYEFCHQKYVRQLHVEDENKIVQEFFLGTFDPEATAAFNQTVSDASTDASQRYHSHVYTNGTTCDLTGSPAEVEVRFVCAETRAMVTSITELSTCKYALTVQCPTLCKHPLFQLEKPVSHTIHCNAIPVEEDATRNKEEQAVDESPKMIADS
- glycan array binding signal (z-score) (Fuc(a1-2)Gal): 0.581
- glycan array binding signal (z-score) [1]: -0.131
- glycan array binding signal (z-score) [2]: -0.246
- glycan array binding signal (z-score) (Fuc(a1-2)Gal(b1-4)Glc): -0.732
- glycan array binding signal (z-score) [3]: -0.124
- glycan array binding signal (z-score) [4]: -0.237
- glycan array binding signal (z-score) [5]: 1.25
- glycan array binding signal (z-score) [6]: -0.223
- glycan array binding signal (z-score) [7]: -0.739
- glycan array binding signal (z-score) [8]: 2.49
- glycan array binding signal (z-score) [9]: 3.48
- glycan array binding signal (z-score) [10]: 0.043
- glycan array binding signal (z-score) (Fuc(a1-4)GlcNAc): 2.18
- glycan array binding signal (z-score) (Gal(a1-3)Gal(b1-4)GlcNAc): -0.929
- glycan array binding signal (z-score) [11]: 0.205
- glycan array binding signal (z-score) [12]: -0.456
- glycan array binding signal (z-score) [13]: -0.307
- glycan array binding signal (z-score) [14]: -0.686
- glycan array binding signal (z-score) [15]: -0.513
- glycan array binding signal (z-score) [16]: -0.35
- glycan array binding signal (z-score) [17]: -0.257
- glycan array binding signal (z-score) [18]: 0.133
- glycan array binding signal (z-score) (Gal3S6S(b1-4)GlcNAc6S): 3.98
- glycan array binding signal (z-score) (Gal6P(b1-4)GlcNAc): -0.208
- glycan array binding signal (z-score) (GalNAc(a1-3)Gal): 1.39
- glycan array binding signal (z-score) [19]: 2.17
- glycan array binding signal (z-score) (GalNAc3S(b1-4)GlcNAc): 2.29
- glycan array binding signal (z-score) [20]: -1.12
- glycan array binding signal (z-score) (Glc(b1-4)Glc): 2.1
- glycan array binding signal (z-score) (GlcA(b1-3)GlcNAc): 1.54
- glycan array binding signal (z-score) [21]: 0.257
- glycan array binding signal (z-score) (GlcNAc(b1-3)Fuc): 0.403
- glycan array binding signal (z-score) (GlcNAc(b1-3)Gal): -0.422
- glycan array binding signal (z-score) [22]: -0.104
- glycan array binding signal (z-score) [23]: 2.59
- glycan array binding signal (z-score) [24]: 0.805
- glycan array binding signal (z-score) (GlcNAc(b1-4)GlcNAc): 8.22
- glycan array binding signal (z-score) [25]: 0.6
- glycan array binding signal (z-score) (GlcNAc(b1-6)GalNAc): -0.498
- glycan array binding signal (z-score) [26]: -0.224
- glycan array binding signal (z-score) [27]: 0.82
- glycan array binding signal (z-score) (Man(a1-2)Man(a1-3)Man): 0.874
- glycan array binding signal (z-score) [28]: -0.662
- glycan array binding signal (z-score) [29]: -1.14
- glycan array binding signal (z-score) [30]: -0.775
- glycan array binding signal (z-score) (Neu5Ac(a2-3)Gal(b1-4)Glc): 2.08
- glycan array binding signal (z-score) [31]: -0.425
- glycan array binding signal (z-score) [32]: 0.1
- glycan array binding signal (z-score) [33]: 1.98
- glycan array binding signal (z-score) [34]: -0.225
- glycan array binding signal (z-score) [35]: 0.709
- glycan array binding signal (z-score) [36]: -0.933
